Bioassay records from PubChem.
A selection: hits, their analogues and other compounds. The true share with any hit is near 3.5%.
Mcl1 Bid PPI – disrupts binding of human Mcl-1 to Bid peptide | 220,000 tested, 0.97% active | Q07820 | TR-FRET Mcl-1/Bid-Dy647 peptide binding, 1536-well | AID 1021 | inhibition, % at 21.7 µM;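 active = compounds that cut the binding signal by more than half at the single screening dose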;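 also: His-tagged Mcl-1 with europium anti-His antibody binding Bid BH3 peptide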
Target sequence (Q07820 whole entry, looked up): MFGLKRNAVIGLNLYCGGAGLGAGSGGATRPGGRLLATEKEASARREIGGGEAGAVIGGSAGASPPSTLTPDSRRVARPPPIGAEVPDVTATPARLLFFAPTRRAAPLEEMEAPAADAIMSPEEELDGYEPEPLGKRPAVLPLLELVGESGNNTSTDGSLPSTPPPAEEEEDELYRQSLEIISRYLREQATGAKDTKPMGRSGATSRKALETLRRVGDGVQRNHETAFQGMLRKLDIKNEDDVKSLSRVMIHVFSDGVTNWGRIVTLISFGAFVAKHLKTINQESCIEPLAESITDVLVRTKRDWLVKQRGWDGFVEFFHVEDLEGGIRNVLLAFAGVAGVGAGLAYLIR
Mcl1-Noxa inh – Mcl-1/Noxa interaction inhibition | TR-FRET Mcl-1/Noxa peptide binding, 2 h | Q07820 | 220,000 tested, 1.5% active | inhibition, % at 21.7 µM;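 active = compounds that cut the protein-peptide binding signal by more than 50% relative to plate controls in a single-dose test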;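 also: His-tagged Mcl-1 with rhodamine Noxa BH3 peptide and terbium anti-His antibody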
Bim-Mcl-1 – inhibitors of Bim-Mcl-1 interaction, human; Q07820; Bead-based flow cytometry, Bim peptide-Mcl-1 binding; inhibition, % at 10 µM; 190,000 tested, 0.1% active; in the data active = inhibition above about 40%
14-3-3 Bad inh – disrupts binding of bovine 14-3-3 zeta to phospho-Bad peptide; 220,000 tested, 0.71% active; TR-FRET 14-3-3zeta/Dy647-pBad peptide displacement, 1 h; P63103; inhibition, % at 21.7 µM;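 active = inhibition above about 70%, limit read from the data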
eIF4E-4G inh – inhibitors of eIF4E and eIF4G interaction in translation initiation. TR-FRET eIF4E-eIF4GI(517-606) binding, 2 h. 220,000 tested, 0.37% active. inhibition, % at 21.7 µM;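 active = inhibition above about 30%, limit read from the data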
Hck Nef HTS – blocks Nef-activated human Hck kinase; Recombinant Hck-YEEI plus Nef, Z-Lyte FRET kinase assay; inhibition, % at 20 µM; 220,000 tested, 0.68% active; AID 463187;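 active = Hck-Nef kinase inhibition above about 50%, limit read from the data; inactive = inhibition below that limit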
Large screens that a line does not name were inactive; [ ] = another dose, or the depositor's remark.

Cc1ccc2c(c1)C1NC(=S)NC(C)(O2)C1C(=O)Nc1ccc(Cl)cc1 (stereo unspecified)	none
Cc1ccc2cn[nH]c2c1[N+](=O)[O-]	none
O=C1Nc2ccc(Br)cc2C1=Nc1cccnc1	none (no result: Bim-Mcl-1)
S=C(c1ccc2c(c1)OCO2)N1CCCCCC1	none
Cc1cc(Br)ccc1NC(=O)CNC(=O)CN1C(=O)NC2(CCCCCC2)C1=O	none
CCOC(=O)c1ccc(N/N=C/c2cc(Br)cc([N+](=O)[O-])c2O)cc1	Mcl1-Noxa inh 61
Cn1cnc(S(=O)(=O)Nc2cc(-c3ccc(Cl)cc3)nn2C)c1	none (no result: Bim-Mcl-1)
CC(C)c1nnc(NC(=O)C2CCCN2C(=O)Nc2ccccc2F)s1 (stereo unspecified)	none
Cc1cccc(C)c1NC(=O)CN1C(=O)S/C(=C\c2cccn2-c2cccc(C(=O)O)c2)C1=O	none
COc1cc(/C=C2\SC(=O)N(Cc3ccc(F)cc3)C2=O)cc([N+](=O)[O-])c1O	Mcl1-Noxa inh 97
CC(=O)Nc1cccc(NC(=S)Nc2cccc(Cl)c2Cl)c1	none
CC(C)c1ccc(CNC(=O)CSCC(=O)Nc2ccc3ccccc3c2)cc1	none (no result: Mcl1-Noxa inh)
CCC(CC)C(=O)Nc1cccc(C(=O)Nc2ccc(S(N)(=O)=O)cc2)c1	none
NC(=O)c1ccc(NC(=O)COC(=O)CC(NC(=O)c2ccccc2Cl)c2ccccc2)cc1 (stereo unspecified)	none
CC(=O)NCCCC(=O)NNC1CC(=O)N(c2cccc(Cl)c2)C1=O (stereo unspecified)	none (no result: Bim-Mcl-1)
CCN(CC)C(=O)C1CCCN(Cc2ccccc2C(F)(F)F)C1 (stereo unspecified)	14-3-3 Bad inh 70.9
CC(C)CC(CO)N1CCN(C(=O)c2cccc(C(F)(F)F)c2)CCC1=O (stereo unspecified)	none
COc1cccc(C(=O)Nc2ccc3nc(N4CCN(c5ncccn5)CC4)cc(C)c3c2)c1OC	Mcl1 Bid PPI 83, Mcl1-Noxa inh 74
CCOc1ccc(CCNC(=O)c2cc3ccccn3n2)cc1OCC	none
CC(C)(C)NC(=O)NC(=O)COC(=O)c1cc[n+]([O-])cc1	none
CCCCCCc1cc2cc(C(=O)Nc3cccc(OC)c3)c(=O)oc2cc1O	Hck Nef HTS 52.6
NC(=O)N/N=C/c1coc2ccc(O)cc2c1=O	none (no result: Bim-Mcl-1)
O=C(Cn1cnc2sc(-c3ccccc3)cc2c1=O)NCc1ccco1	Mcl1-Noxa inh 62
O=C1CCCC2=C1C(c1ccccc1)C1C(=O)c3ccccc3C1=N2 (stereo unspecified)	Mcl1-Noxa inh 58.3
O=C(CSc1cccc2cccc(Cl)c12)NCc1cccs1	none
CCCCCC(/C=N/Nc1ccc(S(=O)(=O)N2CCOCC2)cc1[N+](=O)[O-])=C\c1ccccc1	none
CCN(CC)C(=O)c1c(C)[nH]c(=S)c(C#N)c1-c1ccco1	Mcl1-Noxa inh 58.9
Cc1csc(N/N=C/c2ccc(O)c([N+](=O)[O-])c2)n1	Mcl1-Noxa inh 55
c1ccc2[nH]c(CN3CCCCCC3)nc2c1	none
Cc1cc(NCc2ccccn2)ccc1Br	14-3-3 Bad inh 78.6
COc1ccc(OC)c(/C=N/c2oc(-c3ccco3)c(-c3ccco3)c2C#N)c1	Mcl1-Noxa inh 77.2
Cc1cc(O)c(Oc2cc(C)cc(O)c2O)c(O)c1	Mcl1-Noxa inh 60.9
COc1ccc(NC(=O)Cn2nnc(-c3ccccc3NC(=O)c3ccco3)n2)cc1	Mcl1 Bid PPI 66.3
CC1CCc2nn(CC(=O)N3CCCCCC3)cc2C1 (stereo unspecified)	eIF4E-4G inh 77[fluorescence artefact?]
CCOC(=O)N1CCN(Cc2nc(-c3cccs3)no2)CC1	none
O=C(O)c1ccccc1NSc1ccccc1[N+](=O)[O-]	Bim-Mcl-1 51.0
O=C1/C(=C/c2ccc(O)c([N+](=O)[O-])c2)SC(=S)N1Cc1ccccc1	Mcl1-Noxa inh 56
CCNc1ccc(Br)cc(C(=O)/C=C/c2ccc(Cl)cc2)c1=O	Mcl1-Noxa inh 82
CS(=O)(=O)c1ccc2c(c1)sc1nc(=O)c(/C=C3/C=CC(=O)C(O)=C3)c(N)n12	Mcl1-Noxa inh 90 (no result: Bim-Mcl-1)
